A selection: hits, their analogues and other compounds. The true share with any hit is near 5.3%.
TDP1 inh: TDP1 (human) enzyme inhibition; Q9NUW8; recombinant TDP1, AlphaScreen DNA substrate cleavage; Potency, µM (highest dose often 130 µM), for the others: top-dose activity change, negative = inhibition, hits mostly inhibitors; 350,000 compounds, 0.28% hits; further: potency means the concentration at half of the fitted maximal effect; on the % scale 0 is the no-effect control and ±100 the full control effect; nearly all actives have a fitted effect of over 40% in size
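E. coli-derived human Tdp1, 1 nM final. Cpd preinc 15 min RT; substrate 15 nM final, 5 min RT; AS bead mix 10 ug/ml final, 10 min RT. Signal loss = tyrosine-FITC cleavage. No-enzyme wells = max signal.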
HP1b chromo inh: inhibitors of HP1-beta chromodomain binding to methylated histone tails; P83916; AlphaScreen HP1-beta / biotin-H3K9me3 peptide binding; Potency, µM (titrated, usually from 114 µM), inactives show top-dose activity change, negative = inhibition, usual class: inhibitors; 390,000 compounds, 0.56% hits; further: potency means the concentration at half of the fitted maximal effect; nearly all actives have a fitted effect of over 70% in size
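AlphaScreen: HP1-beta (50 nM) preformed 30 min with biotin-H3(1-18)K9me3 peptide (50 nM) in PBS pH 7.4, 0.01% Tween-20. Compound added for 30 min at RT, then streptavidin donor/nickel chelate acceptor beads (10 ug/mL) for 30 min.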
CtBP-E1A inh: CtBP/E1A binding inhibition. 340,000 compounds, 0.49% hits. AID 651724. AlphaScreen GST-E1A/His-CtBP binding, 1536-well; hits give low values. activity change, % (test concentration not listed); in the data active means activity change below about -65%; inconclusive means mostly about -30% to -63%; further: on the % scale 0 is the no-effect control and ±100 the full control effect
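Homogeneous bead-based format: GST-tagged E1A captured on glutathione donor beads, His-tagged CtBP on nickel acceptor beads; compounds precede bead addition by 2 h at 37 °C.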
JMJD2A Tudor: inhibitors of human JMJD2A Tudor domain. O75164. AlphaScreen JMJD2A-Tudor / H3K4me3 peptide binding. Potency, µM (doses to about 114 µM), inactives show at the top dose activity change, negative = inhibition, actives largely listed as inhibitors. 390,000 compounds, 4.4% hits. AID 504339; further: potency means the concentration at half of the fitted maximal effect; on the % scale 0 is the no-effect control and ±100 the full control effect; nearly all actives have a fitted effect of over 50% in size
Target sequence (O75164 whole entry, looked up, the tested form may be a part): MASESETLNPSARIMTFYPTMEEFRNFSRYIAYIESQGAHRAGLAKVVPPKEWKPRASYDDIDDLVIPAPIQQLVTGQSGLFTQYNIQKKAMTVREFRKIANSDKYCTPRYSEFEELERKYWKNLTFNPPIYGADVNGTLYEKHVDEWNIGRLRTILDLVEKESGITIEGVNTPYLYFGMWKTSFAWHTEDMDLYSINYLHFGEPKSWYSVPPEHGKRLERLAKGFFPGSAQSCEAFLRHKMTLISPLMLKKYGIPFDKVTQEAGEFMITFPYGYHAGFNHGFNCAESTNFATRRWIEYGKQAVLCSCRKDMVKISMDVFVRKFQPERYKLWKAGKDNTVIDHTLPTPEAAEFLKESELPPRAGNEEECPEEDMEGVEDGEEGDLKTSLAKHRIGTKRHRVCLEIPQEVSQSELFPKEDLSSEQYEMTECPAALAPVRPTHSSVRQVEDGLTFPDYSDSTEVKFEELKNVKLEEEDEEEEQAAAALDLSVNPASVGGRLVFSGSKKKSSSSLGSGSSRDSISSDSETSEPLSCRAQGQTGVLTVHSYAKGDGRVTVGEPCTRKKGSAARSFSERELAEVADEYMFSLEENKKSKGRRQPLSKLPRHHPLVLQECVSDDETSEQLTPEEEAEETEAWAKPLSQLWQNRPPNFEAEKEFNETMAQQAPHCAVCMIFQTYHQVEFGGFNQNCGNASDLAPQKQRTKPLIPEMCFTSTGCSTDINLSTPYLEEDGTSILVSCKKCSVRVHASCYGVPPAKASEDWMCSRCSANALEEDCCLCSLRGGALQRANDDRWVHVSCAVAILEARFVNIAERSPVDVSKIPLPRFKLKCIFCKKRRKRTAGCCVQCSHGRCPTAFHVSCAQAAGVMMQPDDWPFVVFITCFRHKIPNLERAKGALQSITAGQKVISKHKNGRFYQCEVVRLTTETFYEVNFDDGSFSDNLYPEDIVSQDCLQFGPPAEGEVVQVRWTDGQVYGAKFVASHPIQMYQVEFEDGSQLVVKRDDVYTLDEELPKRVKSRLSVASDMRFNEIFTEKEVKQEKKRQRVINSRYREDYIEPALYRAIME
Six1-Eya2 inh: inhibitors of human Six1/Eya2 interaction; Q15475+O00167; AlphaScreen GST-Six1/His-Eya2 binding, biochemical; hits give low values; 360,000 compounds, 0.56% hits; activity change, % (concentration not given with the values); in the data active means activity change below about -65%; inconclusive means mostly about -30% to -63%; further: on the % scale 0 is the no-effect control and ±100 the full control effect
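Compounds are tested against tagged Six1 and Eya2 proteins bridged by glutathione donor and nickel acceptor beads; after a one-hour incubation at 37 °C without light, AlphaScreen emission is recorded.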
BAZ2B block: blocks human BAZ2B. AlphaScreen BAZ2B-H3K14Ac peptide displacement. Potency, µM (series often up to 114 µM), without a hit: top-dose activity change, negative = inhibition, hits mostly inhibitors. 360,000 compounds, 4.4% hits. AID 504333; further: potency means the concentration at half of the fitted maximal effect; on the % scale 0 is the no-effect control and ±100 the full control effect; nearly all actives have a fitted effect of over 60% in size
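Complex of BAZ2B and biotin-H3K14Ac (50 nM apiece) forms over 30 min at RT, then faces library compounds up to 110 uM for another 30 min; AlphaScreen beads added, 20 min dark incubation, luminescence read.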
The depositor's hits bear a star; ? = inconclusive; nt = not tested or not shown; ! = not confirmed by another sample; [ ] = another dose, or the depositor's remark. Unless noted, the call rests on the fitted dose curve; in most records, active means well fitted inhibition curve with a large enough effect; inconclusive means small, poorly fitted or top-dose-only effect; inactive means no such curve, though single readings can be large or run the other way.

SMILES | TDP1 inh | HP1b chromo inh | CtBP-E1A inh | JMJD2A Tudor | Six1-Eya2 inh | BAZ2B block
O=C1Nc2ccccc2SC(c2ccccc2)C1O (stereo not drawn) | ? | -30% | -3 | 56µM* | -21 | 40µM*
Cc1ccc(Cn2cc3c(n2)-c2c(oc(C(=O)Nc4ccc(F)cc4F)c2C)CC3)cc1 | 8% | 14% | nt | -27% | nt | -4%
CCOc1ccc(C(C)=O)cc1N1C(=O)C2C(C1=O)C1C=CC2C12CC2 (stereo not drawn) | 0% | 29% | 10 | -1% | -1 | 50µM*
CCOc1ccc(CNC(=O)Cn2nc(C)c3c(C)n(-c4ccc(C)cc4)nc3c2=O)cc1 | -20% | 16% | 1 | 40µM*! | -7 | -32%
CCc1ccc(NC(=O)CSc2ccnc(=O)[nH]2)cc1 | 5% | 33% | nt | 0% | nt | -4%
CN1CC(c2ccccn2)C2(SC(=S)N(Cc3ccccc3)C2=O)C12C(=O)Nc1ccccc12 (stereo not drawn) | 9% | ? | -76* | 22µM* | -76* | 14µM*
O=C(COC(=O)c1ccccc1O)NCCCc1ccccc1 | 5% | 4% | -1 | 79µM* | -2 | 20%
CCOC(=O)C(C)Sc1nnc2cc(C)c3ccccc3n12 (stereo not drawn) | 5% | 12% | nt | -16% | nt | -7%
Cc1c(N2C(=O)/C(=C\c3ccc(N(C)C)cc3)N(C)C2=S)c(=O)n(-c2ccccc2)n1C | 3% | ? | -9 | ? | -20 | 45µM*
Cc1ccc(NC(=O)CN2C(=O)S/C(=C\c3cc(C)n(C)c3C)C2=O)cc1 | 0% | 15% | 9 | -19% | -1 | 2%[57.1 µM]
COc1ccc(CNCCSc2nnnn2-c2ccccc2)c(OC)c1 | 4% | 11% | nt | -18% | nt | -14%
COC(=O)c1ccc(NC(=O)N2CCN(Cc3cc(=O)n4nc(-c5ccc(C)cc5)sc4n3)CC2)cc1 | 3% | 15%[57 µM] | nt | -11% | nt | 1%
COc1cccc(C2C(C#N)=C(N)Oc3c2oc(CO)cc3=O)c1OC (stereo not drawn) | 2% | -6% | -1 | 18µM* | 1 | -1%
Cc1cc(C(=O)N/N=C/c2c(C)[nH]n(-c3ccccc3)c2=O)n[nH]1 | 2% | 36% | -94* | 50µM* | -91* | 28µM*
COC(=O)[C@@]1(Cc2ccc(OC)cc2)[C@H]2c3cc(C(=O)N(C)C)n(CCF)c3C[C@H]2CN1C(=O)c1ccccc1 | 6% | nt | nt | nt | nt | nt
O=C(NNC(=S)Nc1ccc(F)cc1)c1cccc([N+](=O)[O-])c1 | 9% | -4% | -13 | -20% | 10 | -4%
COc1cccc2cc(C(=O)C3=C(O)C(=O)N(CCN4CCOCC4)C3c3ccc(Cl)cc3)oc12 (stereo not drawn) | 5% | 14% | -2 | -25% | -5 | -15%
O=C(c1cccc([N+](=O)[O-])c1)N1CCCN(C(=O)c2cccc([N+](=O)[O-])c2)CC1 | 5% | 41% | 0 | 5% | 1 | 5%
CCCN(C(=O)c1c(C)oc2ncn(CC(C)C)c(=O)c12)c1ccccc1C | 4% | 4% | nt | -17% | nt | 8%[57.1 µM]
O=C(Nc1ccc(Nc2ccccc2)cc1)c1ccc(Cl)c([N+](=O)[O-])c1 | nt | ? | nt | 50µM* | ? | 40µM*
COc1cccc(/C=N/n2c(C3CCCCC3)n[nH]c2=S)c1 | nt | -8% | nt | 32µM* | -8 | -34%
O=C(c1cccs1)N1CCN(Cc2cccc([N+](=O)[O-])c2)CC1 | -8% | ? | 5 | 20µM* | 0 | 28µM*
Cc1ccc(-n2nnnc2CNC(=O)c2cc(C(F)(F)F)cc(C(F)(F)F)c2)cc1C | 0% | 22%[57 µM] | nt | -18% | nt | 11%
COc1ccc(C2c3[nH]c4ccccc4c3CCN2CCCn2cccn2)c(F)c1 (stereo not drawn) | nt | -23% | -15 | -35% | -8 | -38%
COc1ccc(Cc2nc3ccccc3n2Cc2ccccc2F)cc1 | -3% | 54% | nt | 7% | nt | 5%
SMILES | TDP1 inh | HP1b chromo inh | CtBP-E1A inh | JMJD2A Tudor | Six1-Eya2 inh | BAZ2B block
COC(=O)c1ccnc(/C=N/O)c1 | 0% | -3% | -28 | 35µM* | -19 | 50µM*
Cc1c(Cl)cccc1NC(=O)CSc1ccc(-c2ccccn2)nn1 | 0% | 70% | nt | ? | nt | 5%
O=C(O)c1ccc(/C=N/N2CCN(Cc3ccc(Cl)cc3)CC2)cc1 | -3% | 28% | 6 | -15% | 7 | -3%
Cc1cccc(OCc2nc(-c3ccccn3)n[nH]2)c1 | 5% | 46% | -89* | 13µM* | -94* | 8.9µM*
COc1cccc(CN2CCC(C(=O)N3CCN(c4ccccc4F)CC3)CC2)c1OC | -1% | ? | 0 | 3.5µM* | 10 | ?
O=[N+]([O-])c1cccc(-c2nc(NCc3ccccc3)c3ccccc3n2)c1 | 3% | 5% | 0 | -17% | -18 | ?
CCn1c(CSc2nccn2C)nc2cc(C(=O)O)ccc21 | -12% | 20% | -4 | 32µM* | -4 | 50µM*
O=C(c1ccccc1)N1CCN(C2CCCCCC2)CC1 | 3% | ? | -1 | 3.2µM* | 10 | 56µM*
CCOC(=O)c1c(NC(=O)CCCOc2ccc(C(C)(C)C)cc2)sc2c1CCC2 | -15%[12.3 µM] | 15% | nt | -4% | nt | -4%
O=C1CCC[C@@H](C2=CCCCC2=O)C1 | 6%[21 µM] | nt | nt | nt | nt | nt
CC(C)c1ccc(/C=N/n2c(-c3ccccc3)n[nH]c2=S)cc1 | nt | 20% | nt | ? | 1 | -1%
Cc1c(Nc2cc(Cl)c3nonc3c2[N+](=O)[O-])c(=O)n(-c2ccccc2)n1C | -1% | -24% | nt | -9%[11.4 µM] | -88* | -20%
O=C(CSC1=NNC(c2ccccn2)S1)Nc1ccccc1 (stereo not drawn) | nt | 42% | -94* | 6.3µM* | -94* | 5.6µM*
Cn1c(=O)[nH]c(=O)c2c1[nH]c(=S)n2CCCc1ccccc1 | nt | 10µM* | -14 | 3.2µM* | 3 | 25µM*
CCOc1ccc(NC(=O)C(c2ccccn2)N(C(=O)CCl)c2ccc(OC)cc2)cc1 (stereo not drawn) | 0% | -27% | -5 | 89µM* | -10 | ?
COc1cc(OC)c(OC)cc1CCC(C)NCCC(c1ccccc1)c1ccccc1 (stereo not drawn) | nt | ? | nt | 45µM* | ? | 13µM*
CC1=C(c2ccccc2)[N+](=O)C2(CCCC2)N1[O-] | 5% | 13% | -7 | -11% | 6 | 2%
Cc1cccc(OCC(=O)Nc2ccc3c(c2)nc(CN2CCCCC2)n3C)c1 | 10% | 31% | -25 | 89µM*! | -3 | ?
CCOc1ccc(-n2c(=O)c3sc4ccccc4c3n(Cc3cccc(C)c3)c2=O)cc1 | 9% | 73% | nt | ? | nt | 24%
Cc1ccc(NC(=O)COc2cccc(/C=C3\SC(=S)N(CCC(=O)O)C3=O)c2)cc1Cl | nt | -5% | 0 | -32%[11.4 µM] | -13 | 45µM*
O=[S+]([O-])(c1ccc2c(c1)OCCO2)N1CCN([S+](=O)([O-])c2c(O)cc(F)cc2F)CC1 | nt | nt | nt | -11% | nt | nt
O=c1c2ccccc2sc2nc(C3CCCCC3)n(Cc3ccco3)c(=O)c12 | 2% | 9% | 2 | -25% | -4 | ?
COC(=O)C1=C(C)N(Cc2ccccc2)[C@]23O[C@](C(=O)OC)(C(=O)N2C1c1ccccc1)C(C(=O)OC)=C3C(=O)OC (stereo partly drawn) | 10%[21 µM] | nt | nt | nt | nt | nt
